In PubChem BioAssay (NCATS):
Where “and” joins values, the source holds several entries; their conditions need not be identical. Equal entries are not always repeated. Records with an inconclusive call do not appear. A structure can be active in one record and inactive in another. Calls of active or inactive are those of the source. Calls come from the whole dose curve; as a rule, active = well fitted curve in the direction sought with a large enough effect; inconclusive = small, poorly fitted or top-dose-only effect, or another doubt; inactive = no such curve, though single readings can be large; an effect the other way counts as inactive or inconclusive.

Assays:
[1] = qHTS assay for measurement of the activity of small molecule inhibitors on Zika virus induced Caspase-3 activity in human astrocytoma cells (AID 1224859)
How it was run: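 Percent inhibition of virus-induced caspase-3/7 signal is calculated against uninfected and ZIKV-infected control cells. Cells are SNB-19, infected at 2 FFU/cell for 6 h after 1 h compound exposure.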

[2] = qHTS Screen of the MIPE 4.0 Collection Against Ewings Sarcoma (RDES) (AID 1259252); note: nearly all actives have a fitted effect of over 35% in size; note: potency is the fitted concentration of half-maximal effect
How it was run: (§1)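 Here, cells in 5% FBS RPMI were exposed for two days (48 h) to compound dilutions added four hours after plating. ATP-based CellTiter-Glo luminescence measured viability, normalized to vehicle and no-cell blanks.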

[3] = qHTS Screen of the MIPE 4.0 Collection Against Ewings Sarcoma (TC71) (AID 1259253); note: nearly all actives have a fitted effect of over 40% in size; note: potency is the fitted concentration of half-maximal effect
How it was run: as §1

[4] = qHTS Screen of the MIPE 4.0 Collection Against Ewings Sarcoma (EW8) (AID 1259255); note: nearly all actives have a fitted effect of over 35% in size; note: potency is the fitted concentration of half-maximal effect
How it was run: as §1

[5] = qHTS Screen of the MIPE 4.0 Collection Against Ewings Sarcoma (TC32) (AID 1259256); note: nearly all actives have a fitted effect of over 45% in size; note: potency is the fitted concentration of half-maximal effect
How it was run: as §1

[6] = Identifying Small Molecule Inhibitors of Pancreatic Cancer Stem Cells (A278, Adherent) (AID 1259361);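 note: viability read after 48 h compound exposure; nearly all actives have a fitted effect of over 35% in size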
How it was run: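 Luminescent ATP readout (CellTiter-Glo) quantifies surviving cells after a 48 h drug incubation. Normalization uses DMSO wells as no inhibition and media-only wells as full inhibition; bortezomib served as positive control.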

[7] = P-glycoprotein substrates identified in KB-8-5-11 adenocarcinoma cell line, qHTS therapeutic library screen (AID 1346987); note: nearly all actives have a fitted effect of over 65% in size; note: potency is the fitted concentration of half-maximal effect
How it was run: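 KB-8-5-11, a colchicine-selected P-gp-overexpressing KB-3-1 subline, was grown without colchicine for the assay. Cells were seeded at 500 cells/well, dosed in concentration-response and incubated 72 h at 37 degree C, 5% CO2. Viability was read by CellTiter-Glo luminescence.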

[8] = NS1 protein of Zika virus - qHTS assay to identify small molecule inhibitors in human HEK 293 cells (AID 1347053); note: nearly all actives have a fitted effect of over 55% in size; note: potency is the fitted concentration of half-maximal effect
How it was run: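 Following 20 h seeding, HEK 293 cells took compound, then 1 h later ZIKV MR766 (MOI = 0.5). Incubation ran 24 h at 37 C before TR-FRET detection of NS1; a drop in signal indicates inhibition.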

[9] = P-glycoprotein substrates identified in KB-3-1 adenocarcinoma cell line, qHTS therapeutic library screen (AID 1346986); note: nearly all actives have a fitted effect of over 60% in size;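 note: potency is the fitted concentration of half-maximal effect; potency is for cytotoxicity meaning loss of cell viability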
How it was run: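 Resistance attributable to P-gp was assessed by comparing AC50 in KB-8-5-11 with parental KB-3-1 and by tariquidar reversal. Cells were exposed 72 h and viability read by CellTiter-Glo.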

[10] = Identifying Small Molecule Inhibitors of Pancreatic Cancer Stem Cells (Panc1, Adherent) (AID 1259362); settings: Potency: viability; note: potency is the fitted concentration of half-maximal effect
How it was run: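 Spheroids grown 14 days in stem cell media on hydrogel-coated nonadherent plates; 2D lines seeded directly. Compounds added after 4 h attachment, 48 h at 37C, 5% CO2; CellTiter-Glo luminescence normalized to DMSO (no inhibition) and no-cell wells (full inhibition).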

Nc1ccccc1NC(=O)c1ccc(CNc2nccc(-c3cccnc3)n2)cc1
inactive: Potency [1] | Potency [8]
active: Potency [2] 1.32 µM | Potency [3] 1.05 µM | Potency [4] 1.05 µM | Potency [5] 0.935 µM | IC50 (viability decrease) [6] 1.18 µM | Potency [7] 2.96 µM and 2.31 µM

CCCCOc1c(C(=O)c2c(F)cc(C)cc2F)cnc2n[nH]cc12
inactive and 3.66 µM (active): Potency [9]
inactive: Potency [1] | Potency [7] | Potency [8]
active: Potency [2] 2.96 µM | Potency [3] 2.96 µM | Potency [4] 18.7 µM | Potency [5] 16.6 µM

O=C(Nc1nc2cccc(-c3ccc(CN4CCS(=O)(=O)CC4)cc3)n2n1)C1CC1
inactive: Potency [1] | Potency [8]
active: Potency [2] 16.6 µM | Potency [3] 9.35 µM | Potency [4] 9.35 µM | Potency [5] 8.33 µM | Potency [9] 20.6 µM

COc1ccc(-c2cc3c(C)nc(N)nc3n(C3CCC(OCCO)CC3)c2=O)cn1 (stereo not drawn)
inactive: Potency [1]
active: Potency [2] 0.118 µM | Potency [3] 0.0743 µM | Potency [4] 0.0662 µM | Potency [5] 0.0264 µM | Potency [9] 0.184 µM | Potency [7] 41.8 nM and 366 nM | Potency [8] 1.48 µM

CN(C1CCc2c(c3ccccc3n2CC(=O)O)C1)S(=O)(=O)c1ccc(F)cc1 (stereo not drawn)
inactive: Potency [1] | Potency [2] | Potency [3] | Potency [4] | Potency [5] | Potency [9] | Potency [7] | Potency [8]

Cc1cc(CN2CCN(c3c(Br)cnc4nc(-c5ccc(N6CCN(C)CC6)cc5)[nH]c34)CC2)no1
inactive: Potency [1]
active: Potency [2] 14.8 µM | Potency [3] 18.7 µM | Potency [4] 0.935 µM | Potency [5] 1.18 µM | Potency [7] 920 nM

CC(C)(C)c1cc(C(C)(C)C)c(NC(=O)c2c[nH]c3ccccc3c2=O)cc1O
inactive: Potency [1] | Potency [2] | Potency [3] | Potency [4] | Potency [5] | Potency [8]
active: Potency [10] 23.5 µM

CC(C)Nc1cc(C(F)(F)F)cc2nc(NC(=O)c3cccnc3)nn12
active: Potency [2] 11.8 µM | Potency [3] 13.2 µM
inactive: Potency [1] | Potency [4] | Potency [5] | Potency [9] | Potency [7] | Potency [8]

CC(=O)Nc1nc(C)c(-c2ccc(Cl)c(S(=O)(=O)NCCO)c2)s1
active: Potency [2] 5.9 µM | Potency [3] 14.8 µM | Potency [4] 16.6 µM | Potency [5] 10.5 µM | Potency [9] 9.2 µM
inactive: Potency [1] | Potency [8]

COC(=O)Nc1ccc(-c2nc(N3CCOCC3)c3cnn(C4CCN(Cc5cccnc5)CC4)c3n2)cc1
active: Potency [2] 0.166 µM | Potency [3] 0.059 µM | Potency [4] 0.0833 µM | Potency [5] 0.0469 µM | Potency [9] 1.03 µM | Potency [7] 148 nM and 920 nM | Potency [8] 16.6 µM
inactive: Potency [1]

Cn1c(CNc2ccc(C(=N)N)cc2)nc2cc(C(=O)N(CCC(=O)O)c3ccccn3)ccc21
inactive: Potency [1] | Potency [2] | Potency [3] | Potency [4] | Potency [5] | Potency [9] | Potency [7] | Potency [8]

CNC(=O)CN1CCC(Oc2cc3c(Nc4cccc(Cl)c4F)ncnc3cc2OC)CC1
inactive: Potency [1] | Potency [7]
active: Potency [2] 0.0148 µM | Potency [3] 0.0526 µM | Potency [4] 0.105 µM | Potency [5] 0.0526 µM

CCCCCCCCCC(=O)N[C@@H](Cc1c[nH]c2ccccc12)C(=O)N[C@H](CC(N)=O)C(=O)N[C@@H](CC(=O)O)C(=O)N[C@@H]1C(=O)NCC(=O)N[C@@H](CCCN)C(=O)N[C@@H](CC(=O)O)C(=O)N[C@H](C)C(=O)N[C@@H](CC(=O)O)C(=O)NCC(=O)N[C@H](CO)C(=O)N[C@@H]([C@@H](C)CC(=O)O)C(=O)N[C@@H](CC(=O)c2ccccc2N)C(=O)O[C@@H]1C
inactive: Potency [1] | Potency [2] | Potency [3] | Potency [4] | Potency [5] | Potency [9] | Potency [7] | Potency [8]

CNC(=O)c1ccccc1Nc1nc(Nc2ccc(N3CCOCC3)cc2OC)ncc1Cl
inactive: Potency [1]
active: Potency [2] 11.8 µM | Potency [3] 1.32 µM | Potency [4] 1.48 µM | Potency [5] 0.662 µM | Potency [7] 1.87 µM and 1.64 µM
